The text below walks through data of PubChem BioAssay (NCATS).

Values joined by “and” are separate entries in the source; they are usually repeats but may differ in a detail not shown here. Identical values can stand only once. Results filed as inconclusive are left out. Active and inactive are the calls of the source. The call rests on the fitted dose curve; in most records, active means well fitted cell-killing curve with a large enough effect; inconclusive means small, poorly fitted or top-dose-only effect; inactive means no such curve, though single readings can be large or run the other way.
Potency means the concentration at half of the fitted maximal effect.

A short description of the assay: qHTS of pediatric cancer cell lines to identify multiple opportunities for drug repurposing: Primary screen for SJ-GBM2 cells (AID 1347091). The settings on record: SJ-GBM2 viability, CellTiter-Glo luminescence, 48 h; series mostly up to 46 µM. In short, it runs like this:
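Viability measured as metabolically active cells via CellTiter-Glo luminescence following 48 hours of compound exposure, 11-point dilutions in confirmatory testing. 500-1,000 cells/well plated 5 hours before dosing; controls were DMSO and 2.3 µM bortezomib.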
(In qHTS, concentration-response curves come from the screen itself.)
Take `S=C(NCc1ccc2c(c1)OCO2)N1CCN(c2ncnc3c2oc2ccccc23)CC1`: the Potency entry is “inactive”.

Take `Cc1c(CN2CCN(C(=O)C(C)C)CC2)sc2c(N3CCOCC3)nc(-c3cnc(N)nc3)nc12`: the Potency was 0.132 µM (active).

Turning to `O=C(Nc1cccnc1)N1CCC(Cc2cccc(Oc3ccc(C(F)(F)F)cn3)c2)CC1`, the Potency is 18.7 µM (active).

For the molecule `CCc1cc(Nc2nccc(-c3c(-c4ccc(OC)c(C(=O)Nc5c(F)cccc5F)c4)nc4ccccn34)n2)c(OC)cc1N1CCC(N2CCN(S(C)(=O)=O)CC2)CC1`, the Potency entry is “inactive”.

Take `COc1ccc2c3n(c(=NC(=O)c4cccnc4)nc2c1OC)CCN3`: the Potency was 18.7 µM (active).

On to `CCCS(=O)(=O)Nc1ccc(F)c(C(=O)c2c[nH]c3ncc(Cl)cc23)c1F`, for which the Potency was 10.5 µM (active).

`CN(C)c1ccc(Nc2nc(N)n(C(=O)c3c(F)cccc3F)n2)cc1`: the Potency is 16.6 µM (active).

Regarding `CCCCCCCc1ccc(CCc2cccc(O)c2C(=O)O)cc1`, the Potency is 23.5 µM (active).

As for `O=c1[nH]c(-c2ccc(C(F)(F)F)cc2)nc2c1CSCC2`, the Potency entry is “inactive”.

Regarding `CNC(=O)c1ccccc1Sc1ccc2c(/C=C/c3ccccn3)n[nH]c2c1`, the Potency was 5.31 µM (active).

`COc1ccc(-c2oc3cc(OC)ccc3c2C(=O)c2ccc(C#N)cc2)cc1`: the Potency was 1.18 µM (active).

For the molecule `CCC(C)(C)C(=O)O[C@H]1C[C@@H](C)C=C2C=C[C@H](C)[C@H](CC[C@@H]3C[C@@H](O)CC(=O)O3)[C@H]21`, the Potency was 3.35 µM (active) and 14.8 µM (active).

For `CCn1c(-c2nonc2N)nc2cnc(Oc3cccc(NC(=O)c4ccc(OCCN5CCOCC5)cc4)c3)cc21`, the Potency is 0.235 µM (active).

In the case of `CCOc1cc(N2CCC(O)CC2)ccc1Nc1ncc2c(n1)N(C)c1ccccc1C(=O)N2C`, the Potency is 0.132 µM (active).

Regarding `CCOc1cc(C(=O)Nc2ccc(Cl)c(-c3nc4ccccc4[nH]3)c2)cc(OCC)c1OCC`, the Potency entry was “inactive”.

For the molecule `CCn1c(-c2nonc2N)nc2c(C#CC(C)(C)O)ncc(OC[C@H]3CCCNC3)c21`, the Potency is 23.5 µM (active).

With `COc1cc2nccc(Oc3ccc(NC(=O)NC4CC4)c(Cl)c3)c2cc1C(N)=O`, the Potency is 0.526 µM (active).

With `COc1ccc(-c2ccc3c(N4CCOCC4)nc(N4C[C@@H](C)O[C@@H](C)C4)nc3n2)cc1CO`, the Potency was 0.296 µM (active).

For the molecule `COc1ccc(COc2cc3oc(=O)c4cc(C(C)O)ccc4c3cc2OC)cc1` (centres undefined), the Potency is 10.5 µM (active).

As to `COc1cccc2cc(-c3nc(C4CCC(C(=O)O)CC4)n4ncnc(N)c34)[nH]c12` (centres undefined), the Potency was 0.935 µM (active).

For the molecule `COc1ccc(-c2ccc3c(N4CCOC[C@H]4C)nc(N4CCOC[C@H]4C)nc3n2)cc1CO`, the Potency was 0.0083 µM (active).

Take `Cc1cc2c(C(C)C)c(O)c(O)c(C=O)c2c(O)c1-c1c(C)cc2c(C(C)C)c(O)c(O)c(C=O)c2c1O`: the Potency was 4.22 µM (active) and 3.72 µM (active).

For `COc1ccc(C2=N[C@H](c3ccc(Cl)cc3)[C@H](c3ccc(Cl)cc3)N2C(=O)N2CCNC(=O)C2)c(OC(C)C)c1`, the Potency is 14.8 µM (active).

On to `O=C(C1CC1)N1CC[C@@H](Cn2c(-c3ccc(-c4ccc5occc5c4)cc3)nc3cnccc32)C1`, for which the Potency is 8.33 µM (active).

As to `Cc1ccccc1C(C(=O)NC1CCCC1)N(C(=O)Cn1cnc2ccccc21)c1cccc(F)c1` (centres undefined), the Potency result is “inactive”.

With `Cc1cc(Nc2nc(N[C@@H](C)c3ncc(F)cn3)ncc2Cl)n[nH]1`, the Potency was 23.5 µM (active).

With `CO[C@@H]1[C@H](N(C)C(=O)c2ccccc2)C[C@H]2O[C@]1(C)n1c3ccccc3c3c4c(c5c6ccccc6n2c5c31)C(=O)NC4`, the Potency was 0.833 µM (active).

Consider `Cc1n[nH]c(C)c1Cc1sc2c(c1C(=O)N1C[C@H](O)CO1)c(=O)n(C)c(=O)n2CC(C)C`, for which the Potency entry was “inactive”.

As for `Cc1cc2c(F)c(Oc3ncnn4cc(OC[C@@H](C)O)c(C)c34)ccc2[nH]1`, the Potency is 10.5 µM (active).
